Drawing on PubChem BioAssay (NCATS), this text covers Potency for 40 compounds.

Calls of active or inactive are those of the source. A call without a number means that no potency is given here. The call rests on the fitted dose curve; in most records, active means well fitted inhibition curve with a large enough effect; inconclusive means small, poorly fitted or top-dose-only effect; inactive means flat fitted curve, though single readings scatter.

The target of the assay is Phosphoglycerate kinase, glycosomal (Trypanosoma brucei brucei) (UniProt P07378). Briefly: qHTS Validation Assay to Find Inhibitors of Phosphoglycerate Kinase (AID 504547). Conditions: enzymatic PGK inhibition, coupled luminescence read-out; series mostly up to 57.5 µM. The source says: NIH Molecular Libraries Probe Production Network [MLPCN]
Phosphoglycerate kinase, glycosomal (Trypanosoma brucei brucei), sequence (P07378 whole entry, looked up): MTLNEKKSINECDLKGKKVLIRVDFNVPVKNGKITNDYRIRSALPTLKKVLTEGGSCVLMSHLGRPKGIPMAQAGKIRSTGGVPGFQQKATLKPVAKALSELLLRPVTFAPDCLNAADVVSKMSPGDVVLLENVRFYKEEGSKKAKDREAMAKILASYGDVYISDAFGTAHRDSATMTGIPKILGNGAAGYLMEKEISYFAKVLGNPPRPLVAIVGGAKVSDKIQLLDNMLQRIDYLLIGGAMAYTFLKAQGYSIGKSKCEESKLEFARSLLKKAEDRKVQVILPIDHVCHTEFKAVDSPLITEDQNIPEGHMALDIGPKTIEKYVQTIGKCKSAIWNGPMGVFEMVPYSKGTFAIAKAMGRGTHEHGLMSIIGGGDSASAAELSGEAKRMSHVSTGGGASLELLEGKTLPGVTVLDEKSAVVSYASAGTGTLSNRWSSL
NIH Chemical Genomics Center [NCGC]
PI Name: Malcolm Walkinshaw, University of Edinburgh
Several species of the Trypanosomatidae family of parasitic protozoans cause a spectrum of diseases
throughout the tropical and subtropical world. Sleeping sickness, caused by two subspecies of Trypanosoma brucei, is endemic to areas of sub-Saharan Africa, while Chagas disease, a manifestation of Trypanosoma cruzi infection, is prevalent throughout Central and South America. In addition, many species of Leishmania are responsible for a range of cutaneous and visceral diseases, causing ulcers, destructive lesions and kalaazar, a lethal infection of the viscera. Collectively, these organisms infect 30 million people worldwide (~500 million live in endemic areas), and account for ~130,000 deaths annually. Given their debilitating and prevalent nature, trypanosomatid parasites impose a heavy medical, economic and social burden on entire populations, primarily in the developing world. The problem is further exacerbated by the fact that existing treatments have progressed little in the past 50 years, and current drugs show high toxicity and poor efficacy.
Blood-stream stages of T. brucei are entirely dependent on glycolysis as a source of ATP, and the tricarboxylic acid cycle and oxidative phosphorylation are both repressed. Glycolysis in axenically cultured T. cruzi, representing the intracellular pathogenic stage, is also essential for these parasites. […] Previous studies have shown that the glycolytic enzyme, phosphoglycerate kinase (PGK), is a viable target for drugs to kill these parasites.
NCGC Assay Protocol Summary:
Briefly, 3ul of substrate/PGK buffer (columns 1,2,5-48) are dispensed into Greiner white solid bottom 1536-well assay plates; columns 3-4 receive only TEA buffer as 0x PGK controls. Compounds are then transferred via Kalypsys pin tool equipped with 1536-pin array (10nl slotted pins, V&P Scientific, San Diego, CA). Following addition of compound, 1ul of GAPDH (100nM final concentration, all columns) is added to initiate the reaction (this upstream coupling enzyme is necessary for in-well production of PGK substrate, 1,3-bisphosphoglycerate (1,3-BPG), which is unstable and not commercially available). The plates are then incubated at room temperature for 60 minutes. Kinase-Glo Plus reagent is added (2ul) and plates incubated for 10 minutes, before being transferred to a ViewLux high-throughput CCD imager (PerkinElmer) wherein single end-point measurements of luminescence are acquired using a clear filter. All reagents are diluted in an assay buffer consisting of 100mM TEA (pH 7.6), 5mM MgCl2 and 0.01% Tween-20.
(In general: qHTS replaces the single test concentration by a dilution series.)
With `NCCCCCC(=O)O`, the Potency entry was “inactive”.
For `Nc1nnc(-c2cccc(Cl)c2Cl)c(N)n1` the value was “inactive”; for `CCC1(c2ccccc2)C(=O)NCNC1=O`, “inactive”.
For `Cc1ccccc1N1C(=O)c2cc(S(N)(=O)=O)c(Cl)cc2NC1C` (stereo not given) the value was “inactive”.
For `NC(CO)C(=O)NNCc1ccc(O)c(O)c1O` (stereo not given) the value was “inactive”; for `Clc1ccc2c(c1)C(N1CCNCC1)=Nc1ccccc1O2`, “inactive”.
Regarding `CC[N+](CC)(CC)CCOc1cccc(OCC[N+](CC)(CC)CC)c1OCC[N+](CC)(CC)CC`, the Potency entry was “inactive”.
For `Cc1cn([C@H]2C=C[C@@H](CO)O2)c(=O)[nH]c1=O` the value was “inactive”.
In the case of `CC(C(=O)O)c1cccc(C(=O)c2ccccc2)c1` (stereo not given), the Potency entry is “inactive”.
As to `CN1C2CCC1CC(OC(=O)C(CO)c1ccccc1)C2` (stereo not given), the Potency entry is “inactive”.
On to `Cn1c(=O)c2[nH]cnc2n(C)c1=O`, for which the Potency result is “inactive”.
For `CC(COc1ccccc1)N(CCCl)Cc1ccccc1` (stereo not given) the value was “inactive”; for `O=C(c1ccc(OCCN2CCCCC2)cc1)c1c(-c2ccc(O)cc2)sc2cc(O)ccc12`, “inactive”; for `CN(C)CCC=C1c2ccccc2C=Cc2ccccc21`, “inactive”.
For `Cc1cc(C(C)(C)C)cc(C)c1CC1=NCCN1` the value was “inactive”.
For `Clc1ccccc1C(c1ccccc1)(c1ccccc1)n1ccnc1` the value was “inactive”; for `O=C(CCCN1CCC(O)(c2ccc(Cl)cc2)CC1)c1ccc(F)cc1`, “inactive”; for `Cn1cnc2c1c(=O)[nH]c(=O)n2C`, “inactive”.
For `Nc1nc2c(ncn2COC(CO)CO)c(=O)[nH]1`, the Potency result was “inactive”.
For `COc1cc2nc(N3CCN(C(=O)c4ccco4)CC3)nc(N)c2cc1OC` the value was “inactive”.
In the case of `Cc1cc(C(C)(C)C)c(O)c(C)c1CC1=NCCN1`, the Potency result was “inactive”.
Turning to `CN1CCC(=C2c3ccccc3CC(=O)c3sccc32)CC1`, the Potency result was “inactive”.
For `O=C1N(c2ccccc2)c2ccccc2C1(Cc1ccncc1)Cc1ccncc1` the value was “inactive”.
For `Cc1cn([C@H]2C[C@H](N=[N+]=[N-])[C@@H](CO)O2)c(=O)[nH]c1=O` the value was “inactive”.
For `COc1nc(C)nc(Cl)c1NC1=NCCN1` the value was “inactive”; for `CN1CCC(=C2c3ccccc3C=Cc3ccccc32)CC1`, “inactive”.
For `CCCCc1oc2ccccc2c1C(=O)c1cc(I)c(OCCN(CC)CC)c(I)c1`, the Potency entry is “inactive”.
In the case of `OCCN1CCN(CCCN2c3ccccc3Sc3ccc(C(F)(F)F)cc32)CC1`, the Potency result was “inactive”.
For `N[C@@H](Cc1c[nH]c2ccc(O)cc12)C(=O)O` the value was “inactive”; for `Cc1cnc(C(=O)NCCc2ccc(S(=O)(=O)NC(=O)NC3CCCCC3)cc2)cn1`, “inactive”.
For `CN(C)CCCN1c2ccccc2CCc2ccc(Cl)cc21` the value was “inactive”; for `COc1cc2nc(N3CCN(C(=O)C4COc5ccccc5O4)CC3)nc(N)c2cc1OC` (stereo not given), “inactive”.
For `O=C(c1ccc(F)cc1)C1CCN(CCn2c(=O)[nH]c3ccccc3c2=O)CC1` the value was “inactive”; for `CCOC(=O)C(C)(C)Oc1ccc(Cl)cc1`, “inactive”; for `COc1ccccc1OCC(O)CN1CCN(CC(=O)Nc2c(C)cccc2C)CC1` (stereo not given), “inactive”.
On to `COc1ccccc1N1CCN(CC(O)COc2cccc3ccccc23)CC1` (stereo not given), for which the Potency entry is “inactive”.
For `CC(C)(Oc1ccc(C2CC2(Cl)Cl)cc1)C(=O)O` (stereo not given) the value was “inactive”; for `Cn1ccc2cc3c(cc21)CCN3C(=O)Nc1cccnc1`, “inactive”.
For `O=C(Nc1ccc([N+](=O)[O-])cc1Cl)c1cc(Cl)ccc1O` the value was “inactive”; for `Clc1ccc(C(c2ccccc2Cl)C(Cl)Cl)cc1` (stereo not given), “inactive”.
